# Data published in the antibiotic and cytotoxicity screens of Wong et al. (2023).
# Out of some 39,000 compounds screened, about 1,500 (3.8%) were called active. The sample holds actives, similar compounds and a random draw of the others, so the mix is not that of the screen.
# System: HSkMC (human skeletal muscle cells)
# Test: cytotoxicity call (relative viability < 0.9)
# Conditions: 10 µM
row,Compound,cytotoxicity call
1,O=C(C[C@@H]1CC=CCC[C@@H](Cc2ccc(F)cc2)C(=O)OC[C@H](Cc2ccccc2)NC1=O)NCCO,inactive
2,Cc1ccc(Nc2ncc3c(n2)N(C)C(=O)N(c2cc(NC(=O)c4cccc(C(F)(F)F)c4)ccc2C)C3)cn1,active
3,C[C@@H]1CN([C@H](C)CO)C(=O)Cc2cc(NC(=O)Nc3ccccc3)ccc2O[C@@H]1CN(C)Cc1ccc(-c2ccccc2)cc1,active
4,O=C(C[C@@H]1C[C@@H]2c3cc(NC(=O)Nc4ccccc4F)ccc3O[C@@H]2[C@@H](CO)O1)NCc1ccc(Oc2ccccc2)cc1,inactive
5,COc1ccccc1CNC(=O)C[C@@H]1C[C@@H]2c3cc(NS(=O)(=O)c4ccc(F)cc4)ccc3O[C@@H]2[C@@H](CO)O1,inactive
6,CNC[C@H]1Oc2c(NS(=O)(=O)c3cn(C)cn3)cccc2C(=O)N([C@H](C)CO)C[C@@H]1C,inactive
7,O=C(Nc1ccc(C(F)(F)F)cc1)Nc1ccc2c(c1)[C@@H]1C[C@@H](CC(=O)N3CCc4ccccc4C3)O[C@H](CO)[C@@H]1O2,inactive
8,C[C@@H]1CN([C@@H](C)CO)C(=O)c2c(c3ccccc3n2C)-c2ccccc2CO[C@H]1CN(C)C(=O)c1cc(Cl)cc(Cl)c1,inactive
9,CCOC(=O)C1CCN(S(=O)(=O)c2c(C)n(C)c(=O)n(C)c2=O)CC1,inactive
10,C[C@H](CO)N1C[C@H](C)[C@H](CN(C)C(=O)NC2CCCCC2)Oc2c(NC(=O)Nc3ccc(C(F)(F)F)cc3)cccc2C1=O,inactive
11,C[C@@H]1CN([C@H](C)CO)C(=O)c2cccc(NC(=O)CCCCCC(=O)Nc3ccccc3N)c2O[C@H]1CN(C)CC1CCCCC1,inactive
12,C[C@H]1CN([C@@H](C)CO)C(=O)c2cc(NC(=O)Nc3ccc4c(c3)OCO4)ccc2O[C@H]1CN(C)Cc1ccc(C(F)(F)F)cc1,inactive
13,Nc1ccc2cc3ccc(N)cc3nc2c1.O=S(=O)(O)O,active
14,CCCCc1oc2ccccc2c1C(=O)c1cc(I)c(OCCN(CC)CC)c(I)c1,active
15,C[C@@H]1CN([C@H](C)CO)C(=O)c2cc(NC(=O)Nc3ccccc3)ccc2O[C@@H]1CN(C)Cc1ccc(Oc2ccccc2)cc1,active
16,CO[C@H](CN(C)C(=O)c1ccc2c(c1)OCO2)[C@@H](C)CN([C@H](C)CO)S(=O)(=O)c1ccc(C)cc1,inactive
17,Cc1cccc(NC(=O)Nc2ccc3c(c2)C(=O)N(C)[C@@H]2CC[C@H](CC(=O)NCc4ccccc4Cl)O[C@@H]2CO3)c1,inactive
18,COc1ccc(NC(=O)Nc2ccc3c(c2)C(=O)N([C@H](C)CO)C[C@@H](C)[C@H](CN(C)Cc2ccc(Cl)c(Cl)c2)OCCCC[C@@H](C)O3)cc1,active
19,O=C(C=CC=Cc1ccc2c(c1)OCO2)N1CCCCC1,inactive
20,CCC(=O)Nc1ccc2c(c1)OC[C@H](C)N(C(=O)CN1CCOCC1)C[C@@H](C)[C@@H](OC)CN(C)C2=O,inactive

row,Compound,cytotoxicity call
1,C[C@@H]1CN([C@H](C)CO)C(=O)c2cc(NC(=O)Nc3ccc(F)cc3)ccc2O[C@@H]1CN(C)Cc1ccc(Cl)c(Cl)c1,inactive
2,C[C@H](CO)N1C[C@H](C)[C@@H](CN(C)C(=O)Nc2ccc(F)cc2)Oc2c(NC(=O)Nc3cccc4ccccc34)cccc2C1=O,inactive
3,Nc1nc(Cl)nc2c1ncn2[C@@H]1O[C@H](CO)[C@@H](O)[C@H]1O,inactive
4,C[C@H](CO)N1C[C@H](C)[C@H](CN(C)S(=O)(=O)c2ccccc2)Oc2ccc(NC(=O)Cn3cnnn3)cc2CC1=O,inactive
5,COc1ccc(S(=O)(=O)N(C)C[C@@H]2OCCCC[C@@H](C)Oc3ccc(NC(=O)Nc4ccccc4)cc3C(=O)N([C@@H](C)CO)C[C@H]2C)cc1,inactive
6,Cc1ccc(OCc2ccc(Cl)cc2)c(C(C)(C)C)c1,inactive
7,O=C(C[C@@H]1C[C@H]2c3cc(NS(=O)(=O)c4ccc(F)cc4)ccc3O[C@H]2[C@@H](CO)O1)NC1CCCCC1,inactive
8,COc1ccc(CN(C)C[C@@H]2Oc3ccc(NC(=O)Nc4ccc(C(F)(F)F)cc4)cc3C(=O)N([C@H](C)CO)C[C@@H]2C)cc1,active
9,C[C@H](CO)N1C[C@H](C)[C@H](CN(C)Cc2ccc(Cl)c(Cl)c2)OCCCC[C@H](C)Oc2ccc(NC(=O)Nc3ccc(C(F)(F)F)cc3)cc2C1=O,inactive
10,C=C(C)CCn1cccc1C(C)=O,inactive
11,COc1ccc(CN(C)C[C@H]2OCCCC[C@@H](C)Oc3ccc(NC(=O)Nc4ccccc4)cc3C(=O)N([C@H](C)CO)C[C@H]2C)cc1,active
12,CC(C)NC(=O)N(C)C[C@@H]1Oc2ccc(NS(=O)(=O)c3cn(C)cn3)cc2C(=O)N([C@H](C)CO)C[C@@H]1C,inactive
13,Cc1ccc(S(=O)(=O)Nc2ccc3c(c2)C(=O)N([C@@H](C)CO)C[C@H](C)[C@@H](CN(C)Cc2ccncc2)OCCCC[C@H](C)O3)cc1,inactive
14,NC(=O)CSc1ncn(-c2ccccc2)n1,inactive
15,C[C@H](CO)N1C[C@H](C)[C@@H](CN(C)Cc2cccc(C(F)(F)F)c2)OCc2ccccc2-c2c(n(C)c3ccccc23)C1=O,inactive
16,CC(C)NC(=O)N(C)C[C@@H]1Oc2ccc(NS(=O)(=O)c3ccccc3)cc2CC(=O)N([C@@H](C)CO)C[C@@H]1C,inactive
17,C[C@@H]1CN([C@@H](C)CO)C(=O)c2c(c3ccccc3n2C)-c2ccccc2CO[C@@H]1CN(C)Cc1cccc(F)c1,inactive
18,COc1ccccc1C#Cc1cnc2c(c1)C(=O)N([C@@H](C)CO)C[C@@H](C)[C@H](CN(C)S(=O)(=O)c1cn(C)cn1)O2,inactive
19,C[C@H](CO)N1C[C@H](C)[C@H](CN(C)Cc2ccc(Cl)c(Cl)c2)Oc2c(NC(=O)Nc3ccccc3)cccc2C1=O,inactive
20,C[C@@H]1CN([C@H](C)CO)C(=O)c2cc(NS(=O)(=O)c3cccs3)ccc2O[C@@H]1CN(C)CC1CC1,inactive

row,Compound,cytotoxicity call
1,C=C1C(c2ccc(C)cc2)=CCc2cc(C)cc(C)c21,inactive
2,O=C(C[C@H]1C=C[C@@H](NC(=O)Nc2cc(F)ccc2F)[C@@H](CO)O1)NCCCN1CCOCC1,inactive
3,COc1ccc(NC(=O)Nc2ccc3c(c2)C(=O)N([C@@H](C)CO)C[C@@H](C)[C@H](CN(C)Cc2ccc(C(F)(F)F)cc2)OCCCC[C@H](C)O3)cc1,inactive
4,O=C(O)CC(O)(CC(=O)O)C(=O)O.[LiH].[LiH].[LiH],inactive
5,COc1ccc(NC(=O)Nc2ccc3c(c2)CC(=O)N([C@@H](C)CO)C[C@@H](C)[C@@H](CN(C)Cc2ccc(C(F)(F)F)cc2)O3)cc1,inactive
6,CCSc1cccc2cccnc12,inactive
7,C[C@@H]1CN([C@@H](C)CO)C(=O)c2cccc(NC(=O)Nc3ccc(F)cc3)c2O[C@@H]1CN(C)C(=O)Nc1ccc(C(F)(F)F)cc1,inactive
8,C[C@@H]1CCCCO[C@@H](CN(C)C(=O)Nc2ccc(C(F)(F)F)cc2)[C@H](C)CN([C@H](C)CO)C(=O)c2cc(NS(=O)(=O)c3ccc(Cl)cc3)ccc2O1,active
9,CCC[C@@H]1C[C@@H](C(=O)N[C@H]([C@H]2O[C@H](SC)[C@H](O)[C@@H](O)[C@H]2O)[C@@H](C)Cl)N(C)C1,inactive
10,C=CCC[C@H](Cc1ccc(F)cc1)C(=O)O[C@H](CNC(=O)[C@@H](CC=C)CC(=O)N[C@H](CO)Cc1ccccc1)c1ccccc1,active
11,C[C@@H]1CN([C@@H](C)CO)C(=O)c2cccc(NC(=O)Nc3ccc(C(F)(F)F)cc3)c2O[C@@H]1CN(C)Cc1ccc(Oc2ccccc2)cc1,active
12,COc1ccc(S(=O)(=O)N[C@H]2CC[C@@H](CC(=O)N3CCN(c4ccccc4)CC3)O[C@@H]2CO)cc1,inactive
13,CC(/C=C/C(=O)NO)=C\c1ccccc1OC[C@@H]1[C@H]2C[C@H]3c4[nH]c5ccccc5c4CCN3C[C@@H]2CC[C@@H]1O,inactive
14,C[C@H]1CN([C@@H](C)CO)S(=O)(=O)c2ccc(C#Cc3ccc(F)cc3)cc2O[C@H]1CN(C)CC1CC1,inactive
15,C[C@@H]1CN([C@H](C)CO)C(=O)Cc2cc(NC(=O)Nc3ccc(C(F)(F)F)cc3)ccc2O[C@@H]1CN(C)C(=O)NC1CCCCC1,active
16,C[C@@H]1CN([C@H](C)CO)C(=O)Cc2cc(NC(=O)Nc3ccc(C(F)(F)F)cc3)ccc2O[C@H]1CN(C)CC1CCCCC1,active
17,CC(C)(Sc1cc(C(C)(C)C)c(O)c(C(C)(C)C)c1)Sc1cc(C(C)(C)C)c(OC(=O)CCC(=O)O)c(C(C)(C)C)c1,active
18,O=C(O[C@@H]1O[C@@H]2COC(=O)c3cc(Oc4c(C(=O)O)cc(O)c(O)c4O)c(O)c(O)c3-c3c(cc(O)c(O)c3O)C(=O)O[C@H]2[C@H](OC(=O)c2cc(O)c(O)c(O)c2)[C@H]1OC(=O)c1cc(O)c(O)c(O)c1)c1cc(O)c(O)c(O)c1,inactive
19,C[C@@H]1CN([C@H](C)CO)C(=O)c2cc(NC(=O)NC3CCCCC3)ccc2O[C@@H](C)CCCCO[C@H]1CN(C)C(=O)NC1CCCCC1,inactive
